For the experiment, the target named is Beta-2 adrenergic receptor (Homo sapiens) (UniProt P07550). Briefly: Adrenergic beta2 receptor (ADRB2) small molecule agonists, cell-based qHTS assay (AID 1963593).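 Also: CHO cells stably overexpressing human ADRB2.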 The method in brief:
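CHO cells stably over-expressing ADRB2 were plated overnight at 37C, then dosed with compounds plus a stimulation mix containing 100uM IBMX and 25uM Ro-20-1724 for 0.5hr at room temperature. cAMP was measured by HTRF competition, 1hr.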
(In general: Quantitative high-throughput screening tests each substance at several concentrations.)

Inconclusive results are not listed. Entries that show only a call come without a potency. Active and inactive are the calls of the source. Calls follow the shape of the full dose curve.

Sequence of Beta-2 adrenergic receptor (Homo sapiens) (P07550 whole entry, looked up): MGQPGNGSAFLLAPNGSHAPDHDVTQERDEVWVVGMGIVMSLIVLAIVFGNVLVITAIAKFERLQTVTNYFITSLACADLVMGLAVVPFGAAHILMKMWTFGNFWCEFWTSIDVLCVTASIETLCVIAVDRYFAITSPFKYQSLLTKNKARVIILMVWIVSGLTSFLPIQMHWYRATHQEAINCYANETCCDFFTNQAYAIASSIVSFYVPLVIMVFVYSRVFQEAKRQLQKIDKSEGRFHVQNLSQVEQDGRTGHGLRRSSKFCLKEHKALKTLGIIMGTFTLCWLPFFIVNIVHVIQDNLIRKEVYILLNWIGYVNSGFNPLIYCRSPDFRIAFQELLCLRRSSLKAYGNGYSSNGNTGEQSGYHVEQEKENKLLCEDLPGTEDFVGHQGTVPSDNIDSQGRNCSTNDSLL

Consider `Cc1ccsc1C(=CCCN1CCC[C@@H](C(=O)O)C1)c1sccc1C`, for which the Potency result is “inactive”.
`CCCCN(CCCC)C(=O)N(CCCC)CCCC`: the Potency result is “inactive”.
The same measure for `CCCCC(=O)O[C@]1(C(=O)CO)CC[C@H]2[C@@H]3CCC4=CC(=O)CC[C@]4(C)[C@H]3[C@@H](O)C[C@@]21C`: “inactive”.
On to `COC[C@H](c1ccc(C(F)(F)F)cc1)N1CCN(C2(C)CCN(C(=O)c3c(C)ncnc3C)CC2)C[C@H]1C`, for which the Potency entry is “inactive”.
The same measure for `C=CCOC(=O)/C=C\C(=O)OCC=C`: “inactive”.
For `CC(C)(C)C(=O)OCOC(=O)[C@@H]1N2C(=O)[C@@H](NC(=O)[C@H](N)c3ccccc3)[C@H]2SC1(C)C`, the Potency entry is “inactive”.
For `CC(C)SCc1ccco1`, the Potency result is “inactive”.
Then `O=C(O)Cc1c(Cl)ccc(Cl)c1Cl`, with “inactive”.
Then `CO/N=C(\C(=O)N[C@@H]1C(=O)N2C(C(=O)O)=C(CSc3nc(=O)c(O)nn3C)CS[C@H]12)c1csc(N)n1`, with “inactive”; and `O=C=NCc1cccc(CN=C=O)c1`, with “inactive”; and `CC(C)=CCC1=C(O)c2ccccc2C(=O)C1=O`, with “inactive”.
On to `O=C(O)C(=O)Cc1c[nH]c2ccccc12`, for which the Potency entry is “inactive”.
For the compound `Cc1c(F)cc2c(=O)c(C(=O)O)cn3c2c1CCC3C` (stereo unspecified), the Potency entry was “inactive”.
The same measure for `CCN1CCCC1CN` (stereo unspecified): “inactive”; for `CCCCCCCC(=O)Oc1c(Br)cc(C#N)cc1Br`: “inactive”.
The same measure for `CCOC(=O)COc1cc(-n2ncc(C(F)(F)F)c(C)c2=O)c(F)cc1Cl`: “inactive”; for `CC(NN)c1ccccc1` (stereo unspecified): “inactive”.
Take `CCCCC(CC)COC(=O)CC#N` (stereo unspecified): the Potency result was “inactive”.
The same measure for `O=C(OCCCCCOC(=O)c1ccccc1)c1ccccc1`: “inactive”.
In the case of `O=C(CCN1CCC(c2ccccc2)C1)c1ccc2c(c1)OCCO2` (stereo unspecified), the Potency entry is “inactive”.
The same measure for `C=CC(=O)OCCOC(=O)CCC(=O)O`: “inactive”.
Then `O=C(O)c1cccc(Cl)n1`, with “inactive”.
Then `CCC(CO)(CO)[N+](=O)[O-]`, with “inactive”; and `SCCCCCCCCS`, with “inactive”; and `Nc1c(Cl)cc(Cl)cc1Cl`, with “inactive”.
Take `CC(C)(c1ccc(Oc2ccc3c(c2)C(=O)OC3=O)cc1)c1ccc(Oc2ccc3c(c2)C(=O)OC3=O)cc1`: the Potency result was “inactive”.
Then `CC(C)(Oc1ccc(Cl)cc1)C(=O)OCCCOC(=O)C(C)(C)Oc1ccc(Cl)cc1`, with “inactive”; and `CCN(CC)CCOc1ccc(Cc2ccccc2)cc1`, with “inactive”.
As for `C[N+]1(CC2COC(c3ccccc3)(c3ccccc3)O2)CCCCC1` (stereo unspecified), the Potency result was “inactive”.
Then `c1ccc(CC2=NCCN2)cc1`, with “inactive”; and `O=C1OC(=O)c2cc([N+](=O)[O-])ccc21`, with “inactive”; and `O=C(O)c1ccccc1C(=O)Nc1ccc(S(=O)(=O)Nc2nccs2)cc1`, with “inactive”.
On to `O=C(CO)[C@@H](O)[C@H](O)[C@@H](O)CO`, for which the Potency result is “inactive”.
Regarding `CC(C)CCOC(=O)CC(C)C`, the Potency entry was “inactive”.
For the compound `CC(C)=CCC[C@@](C)(O)[C@H]1CC=C(C)CC1`, the Potency result is “inactive”.
Consider `CCc1nccnc1CC`, for which the Potency entry is “inactive”.
In the case of `Cc1occc1C(=O)Nc1ccc(C(=O)N2CCC(F)(F)/C(=C\C(=O)N3CCC(N4CCCCC4)CC3)c3ccccc32)cc1`, the Potency entry was “inactive”.
The same measure for `CCCCOC(=O)C(C)O` (stereo unspecified): “inactive”; for `CCCCCCCCCCOCC(O)CN` (stereo unspecified): “inactive”.
Then `CCC(Cc1ccccc1)(C(=O)c1ccc(N2CCOCC2)cc1)N(C)C` (stereo unspecified), with “inactive”; and `NCCOCCOCCN`, with “inactive”.
